Data on 96 compounds can be found in PubChem BioAssay AID463173 (ICCB-Longwood Screening Facility, Harvard Medical School, 2010).

SMILES strings stand for the structures. Screen size: about 52,000 compounds; about 1,700 (3.3%) were called active. Rule as the data show it: active = survival mostly below about 52% (no sharp cut-off); inactive = mostly above about 56%. What follows is part of a selection rich in actives, with near analogues and random picks from the rest.

The subject of this assay is Wild type. Put plainly: growth inhibition of S. aureus wild type versus tarO mutant, primary screen, teichoic acid synthesis inhibitors, RN4220, OD600 (AID 463173). The settings on record: S. aureus RN4220 wild type/DeltatarO growth, OD600, 18 h, stronger effect = lower value, screened at 18.75 µg/mL (by protocol).
As to `Cc1nn(CC(=O)Nc2ccc(C(C)C)cc2)c(=O)c2c(C)n(-c3ccc(Cl)cc3)nc12`, the survival is 90% (inactive).

Turning to `CCOc1ccccc1CNS(=O)(=O)c1cnc(N)nc1`, the survival was 55% (inactive).

With `O=C(NCCc1nc2ccccc2n1CCOc1ccc(Cl)cc1)C1CCCCC1`, the survival is 20% (inactive).

With `CCOC(=O)c1ccc(NC(=O)CSc2cn(CC(=O)N3CCCC3)c3ccccc23)cc1`, the survival is 89% (inactive).

Consider `CCOC(=O)c1c(NC(=O)c2ccccc2C)sc2c1CCCC2`, for which the survival is -8% (active).

Turning to `Cc1ccc(C(=O)NC2CC3CCCC(C2)N3C(=O)NC2CCCCC2)cc1` (stereo unspecified), the survival was 101% (inactive).

Consider `COC(=O)c1ccccc1NC(=O)CCc1c(C)nc2c(c(C)nn2-c2ccccc2)c1C`, for which the survival is 117% (inactive).

Regarding `O=C(NCC12CC3CC(CC(C3)C1)C2)c1cc2nc(-c3ccc(Cl)cc3)cc(C(F)(F)F)n2n1`, the survival is 60% (inactive).

Take `O=C(COc1ccc(Cl)cc1)Nc1ccc(O)c(-c2nc3ccccc3s2)c1`: the survival is 69% (inactive).

With `Cc1cc(C)cc(-n2ccn(CC(=O)Nc3ccccc3F)c(=O)c2=O)c1`, the survival is 82% (inactive).

On to `COCCNC(=O)Cn1cc(/C=C(\C#N)C(N)=O)c2ccccc21`, for which the survival was 114% (inactive).

On to `C=Cc1ccc(Cn2c(C(=O)O)c(CNCc3cc(Br)ccc3OC)c3ccc(C)cc32)cc1`, for which the survival is 99% (inactive).

Regarding `CCCOc1ccc(CNC(=O)C2CCN(c3nc4ccccc4nc3C(F)(F)F)CC2)cc1`, the survival is 59% (inactive).

As to `CCc1ccc(NC(=O)CN2CCSc3ccc(S(=O)(=O)N4CCCC4)cc32)cc1`, the survival was -6% (active).

Regarding `CCn1c(Cc2ccccc2)nnc1SCC(=O)N1CCCCC1C` (stereo unspecified), the survival was 116% (inactive).

With `CC(C)c1ccc(NC(=O)c2cc3c(=O)oc4ccccc4c3s2)cc1`, the survival is 87% (inactive).

Consider `Cc1cccc(NC(=O)C(=O)c2cc(C)n(-c3ccccc3)c2C)c1C`, for which the survival was 79% (inactive).

On to `Cc1ccccc1-c1nc(CN2CCCC(C(=O)NCc3ccc(Cl)cc3)C2)c(C)o1` (stereo unspecified), for which the survival was 68% (inactive).

In the case of `CCOc1ccccc1NC(=O)NCCn1c(=O)oc2ccc(C)cc21`, the survival was 79% (inactive).

In the case of `COc1ccc(Cl)cc1NC(=O)CSc1nc2ccccc2nc1N1CCCCC1`, the survival is -9% (active).

As for `CC1CCN(S(=O)(=O)c2ccc3c(ccc(=O)n3CC(=O)NCc3ccccc3)c2)CC1`, the survival is 22% (inactive).

`COC(=O)c1ccc(NC(=O)Cc2coc3cc(C)ccc23)cc1`: the survival is 106% (inactive).

With `Cn1c(=O)c2cc(C(=O)NC3CCCCCC3)sc2c2ccccc21`, the survival was 89% (inactive).

For `Cc1nn(S(=O)(=O)c2ccc(F)cc2)c(C)c1S(=O)(=O)N1CCCCC1`, the survival was 71% (inactive).

Regarding `Cc1ccc(-n2nnnc2CNC(=O)c2cc(C(F)(F)F)cc(C(F)(F)F)c2)cc1C`, the survival is -3% (active).

With `COc1ccc2sc(N(Cc3cccnc3)C(=O)c3ccco3)nc2c1`, the survival is -4% (active).

Regarding `Fc1cccc(Cl)c1CNc1n[nH]c(-c2ccco2)n1`, the survival was 83% (inactive).

Consider `COc1cccc(CC(=O)Nc2ccc(-c3nc4ccccc4s3)cc2Cl)c1`, for which the survival was 73% (inactive).

Take `CCSc1nsc(NC(=O)Nc2cccc(F)c2)n1`: the survival is 0% (active).

On to `CCc1ccc(NC(=O)c2ccc(F)c(S(=O)(=O)N(C)C3CCCCC3)c2)cc1`, for which the survival was 71% (inactive).

`Cc1nn(C(=O)c2cc3sc(Br)cc3[nH]2)c(C)c1C`: the survival is 97% (inactive).

As for `COc1ccccc1N1CCN(C(=O)Cc2c(C(=O)O)c(C)cn2C)CC1`, the survival was -6% (active).

As for `COc1ccc(CC2C(=O)Nc3ccc(Br)cc32)cc1OC` (stereo unspecified), the survival was 75% (inactive).

Regarding `Cc1ccc(Nc2c(-c3ccccc3O)nc3cc(C)ccn23)cc1`, the survival was 73% (inactive).

`Cn1cccc1-c1cc2n(n1)CCC(=O)N2CC(=O)Nc1ccc(F)cc1Cl`: the survival is 63% (inactive).

As for `CCOc1ccc(CCNC(=O)c2ccc3c(c2)nc2n3CCOC2)cc1OCC`, the survival is 63% (inactive).

Turning to `COC(=O)c1ccc(NC(=O)CC2C(=O)N(c3ccc(F)cc3)C(=O)N2Cc2ccc(OC)cc2)cc1` (stereo unspecified), the survival was 131% (inactive).

For the compound `CCN(c1cccc(C)c1)S(=O)(=O)c1cc(Br)cc2c1N(C(C)=O)C(C)C2` (stereo unspecified), the survival is 75% (inactive).

For the compound `CCc1ccc(NCc2cc3cc(OC)c(OC)cc3n(CC(=O)Nc3cc(C)ccc3C)c2=O)cc1`, the survival is 63% (inactive).

With `Cc1ccc(CNC(=O)C(C)n2ccc3cc(S(=O)(=O)N4CCCC4)ccc32)cc1` (stereo unspecified), the survival is 66% (inactive).

Regarding `O=C(CSc1nc2cc3ccccc3cc2[nH]1)Nc1ccc(F)cc1`, the survival is 76% (inactive).

With `CCOc1ccc(CN2CCC(C(=O)NCC3CCCO3)CC2)cc1OC` (stereo unspecified), the survival is 99% (inactive).

`O=S1(=O)CCC(c2ccccc2)C1` (stereo unspecified): the survival is 100% (inactive).

Consider `CSc1nc(Nc2cccc(C)c2)c(C#N)c(-c2ccccc2)n1`, for which the survival was 104% (inactive).

Turning to `CCOc1ccccc1NC(=O)c1ccc(F)c(S(=O)(=O)N2CCN(c3ccc(F)cc3)CC2)c1`, the survival was 60% (inactive).

Turning to `O=C(CNS(=O)(=O)c1ccc(Cl)cc1)NC1CCCC1`, the survival is 103% (inactive).

With `Cc1ccc(NC(=O)N2CCC(n3c(C)nc4cccnc43)CC2)c(Cl)c1`, the survival was 71% (inactive).

On to `CCOC(=O)CNC(=O)CC(c1cc(OC)c(OC)c(OC)c1)N1Cc2ccccc2C1=O` (stereo unspecified), for which the survival was 60% (inactive).

Regarding `CCOC(=O)c1cccc(NC(=O)C2(S(=O)(=O)c3ccc(C)cc3)CC2)c1`, the survival is 84% (inactive).

`COc1ccc(-c2cc(C(F)(F)F)nc(NCCc3ccccc3)n2)cc1`: the survival is -2% (active).

In the case of `Cc1cccc2sc(N(Cc3cccnc3)C(=O)CCS(=O)(=O)c3ccccc3)nc12`, the survival was 82% (inactive).

`Cc1ccc(CNC(=O)CSCc2nc(-c3cccc(C)c3)oc2C)cc1`: the survival is -1% (active).

Regarding `Cc1ccc(C(=O)Nc2ccc3c(c2)N(C)C(=O)c2ccccc2S3)cc1`, the survival was 99% (inactive).

With `COc1cccc(CNC(=O)c2cc(-c3ccc(Cl)cc3)n[nH]2)c1`, the survival is 136% (inactive).

As for `COc1ccc(N2CCN(C(=O)CCS(=O)(=O)c3cc4c(cc3Cl)NC(=O)CO4)CC2)cc1`, the survival is 85% (inactive).

For `COc1ccc2c(c1)c1c(c(=O)n(-c3ccc(C)cc3)c(=O)n1CC(=O)NCc1ccc(C)cc1)n2C`, the survival was 70% (inactive).

Turning to `COc1ccc(-n2c(-c3ccco3)nc3c(cnn3-c3ccc(Cl)cc3)c2=O)cc1`, the survival was 90% (inactive).

With `COCCNC(=O)CSc1c2c(nc3cc(Cl)ccc13)CCCC2`, the survival was 71% (inactive).

Regarding `Cc1cc(C)cc(NS(=O)(=O)c2ccc3c(c2)NC(=O)C(C)S3)c1` (stereo unspecified), the survival is 12% (active).

In the case of `COc1cc(OC)cc(-c2nc(-c3cccc(C)c3)no2)c1`, the survival is -15% (active).

For the compound `Cc1ccc(NC(=O)CCNS(=O)(=O)c2ccc3c(c2)CCCC(=O)N3)cc1`, the survival is 73% (inactive).

For `CC(=O)Nc1ccc(NS(=O)(=O)c2c(C(=O)N3CCC(C)CC3)c(C)n(C)c2C)cc1`, the survival was -3% (active).

On to `CCOc1ccc(S(=O)(=O)Nc2cccc(-c3ccc(OCC)nn3)c2)cc1`, for which the survival was 71% (inactive).

With `COc1ccc(OC)c(CNC(=O)c2ccc(-c3nc(CSc4ccccc4)c(C)o3)cc2)c1`, the survival is 129% (inactive).

As to `Cc1ccc(CNC(=O)c2ccccc2NC(=O)c2nsc3ccccc23)cc1`, the survival was 75% (inactive).

Turning to `Cc1ccc(N2CCN(C(=O)c3cn(C)c4ccc(S(=O)(=O)N5CCCC5)cc4c3=O)CC2C)cc1` (stereo unspecified), the survival was 134% (inactive).

Consider `COc1cccc(NC(=O)C2CC(=O)N(c3ccc(Br)cc3)C2)c1` (stereo unspecified), for which the survival was 63% (inactive).

Take `CCOC(=O)c1cnc2c(OC)cccc2c1N1CCN(c2ccccc2F)CC1`: the survival was -14% (active).

For `CCOC(=O)c1ccccc1NC(=O)Cc1c(C(=O)O)c(C)cn1C`, the survival is -1% (active).

For `Cc1cccc(C)c1NCc1nnc(SCC(N)=O)n1-c1ccccc1`, the survival is 110% (inactive).

With `O=C(Nc1cccc2cccnc12)c1cccc2ccccc12`, the survival was 1% (active).

Regarding `COc1cc(OC)cc(C(=O)N2CCC(c3ccncc3)CC2)c1`, the survival is 69% (inactive).

For the compound `CCCn1c2ccccc2c2cnn(CC(=O)NCCc3ccc(OCC)c(OCC)c3)c(=O)c21`, the survival is 76% (inactive).

Regarding `O=C(NC1CCCC1)c1ccc2c(=O)n(Cc3ccccc3)c(SCc3ccccc3)nc2c1`, the survival is 83% (inactive).

Turning to `COc1ccc(CNC(=O)c2cnc3cc(C)ccn3c2=O)cc1`, the survival is 85% (inactive).

As for `CCOC(=O)c1ccc(NC(=O)CSc2nc(-c3cccs3)cc(C(F)(F)F)c2C#N)cc1`, the survival is 85% (inactive).

Turning to `O=C(NCCc1nc2ccccc2n1Cc1ccc(Cl)cc1Cl)c1ccco1`, the survival is 76% (inactive).

`COc1cccc(N2CC(NC(=O)CCCc3ccccc3)CC2=O)c1` (stereo unspecified): the survival was 88% (inactive).

For the compound `Cc1ccc(-n2ncc3c(NCc4ccccc4)ncnc32)cc1Cl`, the survival is -6% (active).

Consider `CCOC(=O)C(Cc1ccccc1)N1C(=O)c2ccccc2C1=O` (stereo unspecified), for which the survival is 104% (inactive).

For the compound `COc1ccc(-c2nc3ccccc3o2)cc1NC(=O)Cc1ccc(Cl)cc1`, the survival is 68% (inactive).

For `CCCCCn1c(CCCNC(=O)c2cccc(C)c2)nc2ccccc21`, the survival is 50% (inactive).

On to `COc1ccc(CC(=O)N2CC(=O)Nc3ccc(Br)cc3C2c2ccc(F)cc2)cc1` (stereo unspecified), for which the survival was 64% (inactive).

For `Cc1cc(C(=O)Nc2cccc(C)c2C)c2c(C)nn(-c3cccc(F)c3)c2n1`, the survival was 73% (inactive).

On to `CCCCNC(=O)c1cc2n(n1)CCCN(Cc1ccc(C)cc1)C2=O`, for which the survival is 0% (active).

Take `CCc1ccc(N2CCn3c2nc2c3c(=O)n(CCCc3ccccc3)c(=O)n2C)cc1`: the survival was 88% (inactive).

In the case of `CCC(C)Nc1ncnc2c1cnn2-c1ccc(F)cc1` (stereo unspecified), the survival was 71% (inactive).

For the compound `Cc1nnc(NC(=O)CSc2nccn2Cc2ccc(F)cc2)s1`, the survival was -2% (active).

With `Cc1cc(C(F)F)n2ncc(C(=O)NCc3ccccc3)c2n1`, the survival is 108% (inactive).

Take `O=C(c1cccn1-c1nnc(N2CCCCC2)s1)N1CCN(c2ccccc2)CC1`: the survival is -3% (active).

Regarding `O=C(CSc1nnc(-c2ccccc2F)o1)Nc1cccc(C(F)(F)F)c1`, the survival is 60% (inactive).

On to `Cc1ccc(CNC(=O)c2cnn3c(C)c(Cc4c(F)cccc4Cl)c(C)nc23)cc1`, for which the survival is 65% (inactive).

`N#CCNC(=O)c1sc2ccccc2c1Cl`: the survival was 107% (inactive).

Regarding `CCOC(=O)Cc1ccc(NC(=O)NCc2cccn2Cc2ccccc2)cc1`, the survival was -6% (active).

For `CC(C)NC(=O)c1nc2ccccc2s1`, the survival was 120% (inactive).

Turning to `O=C(Cc1cccs1)NC1CC(=O)N(c2ccccc2)C1` (stereo unspecified), the survival was 78% (inactive).
